Measurements as given in PubChem BioAssay AID1946 (Johns Hopkins Ion Channel Center, 2009).
The whole screen tested about 2,400 compounds, of which about 180 (7.5%) were called active.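 How the source made its calls: active means readout below zero, meaning a drop past 3 SD under the dofetilide-free negative control mean; inactive means the rest.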 Many of the other results were omitted from the sample, so actives are more common in it than they were.

biological target: Potassium voltage-gated channel subfamily KQT member 2 (Rattus norvegicus) (UniProt O88943); assay: rat KCNQ2 channel inhibition by compounds alone, confirmation, counter-screen for hERG block protector project, cell-based, CHO, FluxOR thallium flux (AID 1946); conditions: CHO-KCNQ2 cells, FluxOR thallium flux fluorescence; at 10 µM; active compounds read low; zero marks the 3-SD hit cutoff
Sequence (O88943 whole entry, looked up): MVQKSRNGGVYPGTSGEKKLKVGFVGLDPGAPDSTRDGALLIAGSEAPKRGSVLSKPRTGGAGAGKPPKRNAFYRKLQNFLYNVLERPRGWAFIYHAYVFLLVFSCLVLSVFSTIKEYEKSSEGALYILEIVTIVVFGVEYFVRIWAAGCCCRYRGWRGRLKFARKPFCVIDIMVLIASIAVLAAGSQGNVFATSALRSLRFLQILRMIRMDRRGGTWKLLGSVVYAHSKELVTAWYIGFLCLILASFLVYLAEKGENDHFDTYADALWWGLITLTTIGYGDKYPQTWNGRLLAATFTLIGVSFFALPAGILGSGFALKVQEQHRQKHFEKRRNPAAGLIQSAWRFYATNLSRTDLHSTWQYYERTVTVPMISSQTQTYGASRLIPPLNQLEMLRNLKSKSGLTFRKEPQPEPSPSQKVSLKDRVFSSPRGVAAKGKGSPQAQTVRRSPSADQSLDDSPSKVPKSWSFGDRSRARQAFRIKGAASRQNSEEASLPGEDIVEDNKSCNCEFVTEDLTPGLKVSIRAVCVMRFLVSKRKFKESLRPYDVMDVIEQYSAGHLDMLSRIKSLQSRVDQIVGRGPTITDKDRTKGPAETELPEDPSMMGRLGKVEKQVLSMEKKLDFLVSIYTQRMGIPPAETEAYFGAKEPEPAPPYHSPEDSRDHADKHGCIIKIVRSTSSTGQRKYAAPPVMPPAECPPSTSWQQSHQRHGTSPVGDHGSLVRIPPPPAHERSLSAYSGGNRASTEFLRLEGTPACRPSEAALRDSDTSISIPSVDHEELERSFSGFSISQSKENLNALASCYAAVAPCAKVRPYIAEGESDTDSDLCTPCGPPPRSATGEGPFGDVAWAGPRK

Row | SMILES | activity change vs negative control
1 | CN(CC(=O)Nc1nc2ccccc2s1)S(=O)(=O)c1ccc(Cl)cc1 | -3.4% (active)
2 | S=c1nn[nH]n1C12CC3CC(CC(C3)C1)C2 | 36.2% (inactive)
3 | O=C(N/N=C/c1cc([N+](=O)[O-])ccc1O)c1ccc(COc2ccc3c(c2)CCC3)o1 | -19.7% (active)
4 | CC(C)OC(=O)CSc1nnc(C2CCCCC2)n1N | 6% (inactive)
5 | CCCn1nnnc1NC(=O)c1cc(Cl)ccc1Cl | -2% (active)
6 | COc1ccccc1NC(=O)C1CCCN1C(=O)Nc1ccc(F)cc1 (stereo not drawn) | 1.7% (inactive)
7 | S=c1[nH]c2cc(Cl)ccc2s1 | 121% (inactive)
8 | Oc1ccc(N2CCN(C(c3cccnc3)c3nnnn3Cc3ccccc3)CC2)cc1 (stereo not drawn) | 19.3% (inactive)
9 | Cc1ccc(OCC(=O)NC(=S)Nc2ccc(Br)cn2)cc1 | 33.8% (inactive)
10 | CCCOc1ccc(C(=O)NNC(=S)NC(=O)c2cccs2)cc1 | -12.7% (active)
11 | Cc1cc(C)c(-c2cc(NC(=O)COC(=O)c3ccc(NC(=O)CC#N)cc3)n(-c3ccccc3)n2)cc1C | 7.4% (inactive)
12 | CCc1ccc(C(C)NC(=O)c2ccc(F)cc2)cc1 (stereo not drawn) | 43.4% (inactive)
13 | c1ccc(CCCNc2ncnc3nc[nH]c23)cc1 | 61.8% (inactive)
14 | Cc1ccc(/C=C/C(=O)C2C(=O)c3ccccc3C2=O)cc1 | 69.5% (inactive)
15 | O=C(CN1C(=O)COc2ccccc21)NCCCN1CCOCC1 | 6.2% (inactive)
16 | COc1ccccc1C(=O)NNC(=O)C(=O)NCc1ccccc1 | 41.8% (inactive)
17 | O=C(O)C1C2CCC(O2)C1C(=O)Nc1ccc(F)c(Cl)c1 (stereo not drawn) | 10.3% (inactive)
18 | O=c1c2[nH]c3ccccc3c2nc2n1CCCS2 | 30.9% (inactive)
19 | O=C1CSC(=S)N1/N=C/c1cc(Br)ccc1O | 21.5% (inactive)
20 | CCOC(=O)c1nnn(CC(=O)Nc2ccccc2OC)c1C(=O)OCC | 7.9% (inactive)
21 | S=c1[nH]cnc2scc(-c3ccc(Br)cc3)c12 | 28.5% (inactive)
22 | CC1CCN(S(=O)(=O)c2ccc3nc(N4CCN(c5ccccc5)CC4)ccc3c2)CC1 | 4.3% (inactive)
23 | CCOc1ccc(CCNC(=O)Nc2ccccc2C)cc1OCC | 13.5% (inactive)
24 | CC(=O)Nc1ccc(S(=O)(=O)N2CCC(C(=O)O)CC2)cc1 | -3% (active)
25 | CCOc1ccc2nc(/N=C/c3nc(-c4ccc(Br)cc4)oc3O)sc2c1 | 13.7% (inactive)

Row | SMILES | activity change vs negative control
26 | COc1ccc(C(=O)O)cc1S(=O)(=O)Nc1cccc(C(F)(F)F)c1 | 8% (inactive)
27 | O=C(c1ccc(Cl)c(S(=O)(=O)N2CCCC2)c1)N1CCN(c2ccccc2F)CC1 | 14.8% (inactive)
28 | O=c1c2cc(Cl)ccc2nc(-c2ccc(Cl)c(Cl)c2)n1O | 150% (inactive)
29 | COc1cc(/C=C/C(=O)O)ccc1OS(=O)(=O)c1cc(C)ccc1C | 13.1% (inactive)
30 | Cc1nn(CC(=O)Nc2ccc(C(=O)N3CCCC3)cc2)c(=O)c2ccccc12 | 32.9% (inactive)
31 | CC(NC(=O)c1ccc(F)cc1)c1ccc2c(c1)CCCC2 (stereo not drawn) | 55.5% (inactive)
32 | Cc1cc(-c2csc3nc[nH]c(=S)c23)cc(C)c1C | 55.1% (inactive)
33 | C=CCN(CC=C)C(=S)NC(=O)c1ccc([N+](=O)[O-])cc1 | 72.2% (inactive)
34 | COc1ccc(C(=O)NC2CC3CCCC(C2)N3Cc2ccccc2)cc1 (stereo not drawn) | 3.9% (inactive)
35 | Nn1c(SCC(=O)Nc2ccc(F)cc2)nnc1C1CCCCC1 | -0.5% (active)
36 | CCOC(=O)c1c(O)c2ccccc2n(C)c1=O | 17.5% (inactive)
37 | COc1ccc(NC(=O)C(=O)NNC(=O)COc2ccc(Cl)cc2)c(OC)c1 | 38.6% (inactive)
38 | Cc1cc(C)cc(NC(=O)CSc2nnc(CN3CCOCC3)n2C)c1 | 48.6% (inactive)
39 | C=CCn1c(N2CCCCCC2)nc2c1c(=O)n(C)c(=O)n2C | 15.6% (inactive)
40 | C=CCn1c(O)c(N=NC(=S)Nc2ccccc2F)c2cc(S(=O)(=O)N3CCOCC3)ccc21 | -2.3% (active)
41 | CCCOc1ccc(C2NC(=S)NC(c3ccccc3)=C2C(=O)Nc2ccc(C)cc2)cc1OC (stereo not drawn) | 15.3% (inactive)
42 | O=c1ccc(N=Nc2ccccc2)ccc1O | 109% (inactive)
43 | CCCN(CCC)C(=S)NC(=O)c1ccc(-c2ccccc2)cc1 | 106% (inactive)
44 | CCCOc1ccc(CN(CCC#N)C(=S)NC(=O)c2ccccc2)cc1 | 35.1% (inactive)
45 | C=CCn1c(=S)[nH]c2cc(-c3ccccc3)sc2c1=O | 17.5% (inactive)
46 | Cc1ccc(NC(=O)CCc2nc3sc4c(c3c(=O)[nH]2)CCCC4)c(Br)c1 | -0.3% (active)
47 | CC1=NN(c2ccccc2)C(=O)C1C(=O)c1ccc(Cl)cc1 (stereo not drawn) | 28.9% (inactive)
48 | CC1CC(C)CN(CCCNC(=O)Cc2c(C(=O)O)[nH]c3ccccc23)C1 (stereo not drawn) | -0.3% (active)
49 | COc1ccc(-n2c(=S)[nH]c3ccccc3c2=S)cc1 | 22.2% (inactive)
50 | O=c1c2cc(Cl)ccc2nc(-c2ccc([N+](=O)[O-])cc2)n1O | 54.4% (inactive)

Row | SMILES | activity change vs negative control
51 | Oc1c(Br)cc(Br)cc1CNc1cccc2cccnc12 | -1.8% (active)
52 | CCOC(=O)N/N=C/C=C/c1ccccc1[N+](=O)[O-] | 28.8% (inactive)
53 | CCOC(=O)c1c(NS(C)(=O)=O)sc2c1CCC(C)C2 (stereo not drawn) | 40.9% (inactive)
54 | CC(C)N1CC(C(=O)Nc2ccc(Cl)c(Cl)c2)CC1=O (stereo not drawn) | -0.8% (active)
55 | CC(=O)C1=C(O)C(=O)N(c2cccnc2)C1c1ccc(Cl)cc1 (stereo not drawn) | -2.8% (active)
56 | CC(=O)OCC1O[C@@H](O[C@@H]2C[C@H]3C(C)(C)[C@H](OC(C)=O)CC[C@]3(C)[C@H]3CC[C@]45C[C@]4(CC[C@H]5[C@@H](C)C[C@@H](O)[C@H](O)C(C)(C)O)[C@@]32C)[C@H](O)[C@@H](O)[C@@H]1O (stereo partly drawn) | 32.4% (inactive)
57 | Cc1ccc(/C=N/N2C(=O)c3ccccc3NC2c2ccc(C)cc2)cc1 (stereo not drawn) | -1.1% (active)
58 | O=c1c(-c2cccc3ccccc23)[n+]([O-])c2ccccc2n1O | 27.4% (inactive)
59 | Cc1ccc(C(=O)CC(=O)c2cccc(F)c2)c(O)c1 | 7.2% (inactive)
60 | CN(C(=S)NC(=O)c1ccc(Cl)cc1)C1CCCCC1 | 26.3% (inactive)
61 | COc1ccc(C(=O)NNC(=O)CSc2nnc(COc3ccccc3)n2C)cc1 | 6% (inactive)
62 | CC(=O)Nc1ccc(S(=O)(=O)N2CCC(NC(=O)c3ccccc3)CC2)cc1 | 9.4% (inactive)
63 | Cc1cccnc1NC(=O)c1csnn1 | 14.2% (inactive)
64 | COc1ccc(-c2cc(C(=O)N3CCCC3)no2)cc1OC | 24% (inactive)
65 | CCC1(c2ccc(Cl)cc2)NC(=S)N(c2ccc(C)c(C)c2)N1 (stereo not drawn) | 124% (inactive)
66 | CCOC(=O)NC(=S)Nc1ccc(C(C)(C)C)cc1Br | 16.6% (inactive)
67 | COc1ccc(C(=O)CC(=O)C(=O)Nc2ccccc2OC)cc1 | 19.3% (inactive)
68 | CC(NC(=S)NC1CCCCC1)c1ccccc1 (stereo not drawn) | 29.9% (inactive)
69 | CC(=O)/C=C1/C(=O)Nc2ccccc21 | -4.4% (active)
70 | CSC(=S)N/N=C(\C)c1ccccc1 | 64.1% (inactive)
71 | CSc1ccc(S(=O)(=O)N2CCC(C(=O)Nc3ccccc3C(F)(F)F)CC2)cc1 | -0.2% (active)
72 | CCOC(=O)C(=CNc1cc(C)ccn1)C(=O)OCC | 18.2% (inactive)
73 | O=C(CN1CCCCCC1)Nc1ccc(Oc2ccccc2)cc1 | 3.4% (inactive)
74 | Cc1ccc(C(C(=O)NC(C)(C)C)N(Cc2cccnc2)C(=O)C(=O)NC2CCCCC2)o1 (stereo not drawn) | 14.9% (inactive)
75 | O=C(CNCC1CCCO1)N1CCCCCC1 (stereo not drawn) | 8.2% (inactive)

Row | SMILES | activity change vs negative control
76 | Cc1ccc(/C(O)=C/C(=O)C(=O)NC23CC4CC(CC(C4)C2)C3)cc1 | 32.5% (inactive)
77 | CCOc1ccc(NC(=S)NS(=O)(=O)c2cc(Br)ccc2OCC)cc1 | 50.4% (inactive)
78 | S=c1[nH]c2ccc(Cl)cc2s1 | 115% (inactive)
79 | Cn1c(O)c(N=NC(=S)Nc2ccccc2F)c2cc(S(=O)(=O)N3CCOCC3)ccc21 | 4% (inactive)
80 | O=C(NC(=S)NCc1ccccc1)c1cccs1 | 36.9% (inactive)
81 | Cc1ccccc1NC1=NC(=S)N(c2ccccc2)C12CCCCC2 | 39.1% (inactive)
82 | COc1ccc(NS(=O)(=O)c2ccc3ccccc3c2)c2ncccc12 | 2% (inactive)
83 | CCNC(=O)C/C(C)=N/NC(=O)C(=O)Nc1ccc(CC)cc1 | 26.8% (inactive)
84 | COc1ccccc1Nc1nnc(SCC(=O)Nc2nc(-c3ccc(F)cc3)cs2)s1 | 9.1% (inactive)
85 | CCOC(=O)NC(=S)Nc1ccc(C(C)(C)C)cc1 | 30.4% (inactive)
86 | COc1ccc(/C=C2\SC(c3ccc(C)cc3)=NC2=O)cc1OC | -3.2% (active)
87 | NC(=O)c1cccnc1Nc1cccc([N+](=O)[O-])c1 | 0.5% (inactive)
88 | O=c1c(-c2ccccc2)nc(-c2ccccc2)cn1O | 88.1% (inactive)
89 | CC(C)OC(=O)c1c(NS(=O)(=O)c2ccccc2)sc2c1CCCC2 | 31% (inactive)
90 | CCOc1ccccc1NC(=S)NC(=O)c1ccco1 | 21.9% (inactive)
91 | CC(C)Oc1cccc(C(=O)NC(=S)N2CCN(c3ccc(C(F)(F)F)cc3[N+](=O)[O-])CC2)c1 | 11.4% (inactive)
92 | Oc1c(Br)cc(Cl)cc1C=Nc1ccccc1Br | 57.7% (inactive)
93 | O=C(O)c1cc(NN=C2c3ccccc3-c3ccccc32)ccc1Cl | 63.8% (inactive)
94 | C/C(=C/CCC(C)[C@H]1CC[C@@]2(C)C3=C(CC[C@]12C)[C@@]1(C)CCC(=O)C(C)(C)[C@@H]1CC3)C(=O)O (stereo partly drawn) | -13.3% (active)
95 | O=C(NN1C(=O)C2C(c3ccccc3)C=CC(c3ccccc3)C2C1=O)c1ccncc1 (stereo not drawn) | -13% (active)
96 | O=C(COc1ccc([N+](=O)[O-])cc1)Nc1cccnc1 | -4.2% (active)
97 | OC(CNCCc1ccc(C(F)(F)F)cc1)COc1cccc2ccccc12 (stereo not drawn) | -18.2% (active)
98 | COc1ccc(-c2oc3ccccc3c(=O)c2OC(C)=O)cc1 | 38.6% (inactive)
